Laboratory results from the supplement of paper PMC8975748.
Structures can show the parent of a compound that is named as a salt.

Test system: Saccharomyces cerevisiae BY4741 SeMeCo community
Test: z-score of subpopulation abundance vs DMSO median, subpopulation auxotrophic for HM; higher = larger share of this subpopulation than in DMSO controls
Details: 10 µM; 24 h; SM minimal medium; subpopulation (auxotrophy): HM
Description: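 Fluorescent four-plasmid SeMeCo (self-establishing metabolically cooperating S. cerevisiae BY4741 community; plasmids pH-mRuby2, pL-mWasabi, pU-eCFP, pM-TagRFP657) was grown 24 h in minimal SM medium with each Selleck FDA-approved drug at 10 µM in 384-well plates. Cells were fixed and imaged by high-content confocal microscopy. For each auxotrophic subpopulation (and the prototroph), a z-score gives the deviation from the DMSO vehicle-control population median.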

First: OC(c1ccccc1)(c1ccccc1)C12CC[N+](CCOCc3ccccc3)(CC1)CC2 [Umeclidinium bromide]
Second: Fc1ccc(C(c2ccc(F)cc2)N2CCN(C/C=C/c3ccccc3)CC2)cc1 [Flunarizine 2HCl]
The “z-score of subpopulation abundance” value of the first is lower: -0.29 for the first, 1.01 for the second.

Compared with `CCCN(CCc1cccs1)[C@H]1CCc2c(O)cccc2C1` [Rotigotine], `CN1CC2c3ccccc3Oc3ccc(Cl)cc3C2C1` (stereo not given) [Asenapine maleate] is lower in “z-score of subpopulation abundance” value: 1.47 for the first, -0.76 for the second.

Going from `CN(C)C[C@@H]1CCn2cc(c3ccccc32)C2=C(C(=O)NC2=O)c2cn(c3ccccc23)CCO1` to `CN(C)CCC=C1c2ccccc2C=Cc2ccccc21` [Cyclobenzaprine HCl], the “z-score of subpopulation abundance” value falls from 0.28 to -0.88.

Going from `Cc1nnc(SCC2=C(C(=O)O)N3C(=O)[C@@H](NC(=O)Cn4cc(Cl)c(=O)c(Cl)c4)[C@H]3SC2)s1` [Cefazedone] to `CO/N=C(\C(=O)N[C@@H]1C(=O)N2C(C(=O)O)=C(CSc3nc(=O)c(O)nn3C)CS[C@H]12)c1csc(N)n1` [Ceftriaxone Sodium Trihydrate], the “z-score of subpopulation abundance” value falls from 0.02 to -1.19.

`C#C[C@]1(OC(C)=O)CC[C@H]2[C@@H]3CCC4=C[C@@H](OC(C)=O)CC[C@@H]4[C@H]3CC[C@@]21C` [Ethynodiol diacetate] and `CCC(=O)Oc1ccc2c(c1)CCC1C2CCC2(C)C(OC(=O)CC)CCC12` (stereo not drawn) [Estradiol dipropionate(17-Beta-Estradiol-3,17-Dipropionate)] are the same in “z-score of subpopulation abundance” value: -0.18 for the first, -0.18 for the second.

First: O=C(CCCN1CCN(c2ccccn2)CC1)c1ccc(F)cc1 [Azaperone]
Second: COc1cc(C(C)=O)ccc1OCCCN1CCC(c2noc3cc(F)ccc23)CC1 [Iloperidone]
The “z-score of subpopulation abundance” value of the first is lower: -0.63 for the first, 0.05 for the second.

Going from `CCCN[C@H]1CCc2nc(N)sc2C1` [Pramipexole] to `CCCN1CCCC[C@H]1C(=O)Nc1c(C)cccc1C` [Ropivacaine HCl], the “z-score of subpopulation abundance” value falls from 0.07 to -0.41.

First: CC[N+](CC)(CC)CCOc1cccc(OCC[N+](CC)(CC)CC)c1OCC[N+](CC)(CC)CC [Gallamine Triethiodide]
Second: COCCOC(=O)C1=C(C)NC(C)=C(C(=O)OC(C)C)C1c1cccc([N+](=O)[O-])c1 (stereo not given) [Nimodipine]
The “z-score of subpopulation abundance” value of the first is higher: -0.01 for the first, -0.32 for the second.

Going from `O=C1c2c(O)ccc(O)c2C(=O)c2c(NCCNCCO)ccc(NCCNCCO)c21` [Mitoxantrone 2HCl] to `O=C(O)c1cc(O)c2c(c1)[C@H]([C@H]1c3cc(C(=O)O)cc(O)c3C(=O)c3c(O[C@@H]4O[C@H](CO)[C@@H](O)[C@H](O)[C@H]4O)cccc31)c1cccc(O[C@@H]3O[C@H](CO)[C@@H](O)[C@H](O)[C@H]3O)c1C2=O` [Sennoside A], the “z-score of subpopulation abundance” value rises from -7.73 to -1.46.

Going from `COCC(=O)Nc1cc(Sc2ccccc2)ccc1N=C(NC(=O)OC)NC(=O)OC` [Febantel] to `COc1ccc2c(c1)c(CC(=O)OCC(=O)O)c(C)n2C(=O)c1ccc(Cl)cc1` [Acemetacin], the “z-score of subpopulation abundance” value falls from 1.62 to 0.71.

First: CCCc1nn(C)c2c(=O)[nH]c(-c3cc(S(=O)(=O)N4CCN(C)CC4)ccc3OCC)nc12 [Sildenafil Mesylate]
Second: NC1CCN(c2nc3c(cc2F)c(=O)c(C(=O)O)cn3-c2ccc(F)cc2F)C1 (stereo not given) [Tosufloxacin p-Toluenesulfonate Hydrate]
The “z-score of subpopulation abundance” value of the first is higher: -0.05 for the first, -0.46 for the second.

Compared with `CC1(C)S[C@@H]2[C@H](NC(=O)[C@H](NC(=O)N3CCNC3=O)c3ccccc3)C(=O)N2[C@H]1C(=O)O` [Azlocillin sodium salt], `Cc1onc(-c2ccccc2)c1C(=O)N[C@@H]1C(=O)N2[C@@H]1SC(C)(C)[C@@H]2C(=O)O` [Oxacillin sodium monohydrate] is higher in “z-score of subpopulation abundance” value: -0.15 for the first, -0.14 for the second.

Compared with `CC1(C)S[C@@H]2[C@H](NC(=O)[C@H](N)c3ccccc3)C(=O)N2[C@H]1C(=O)OCOC(=O)[C@@H]1N2C(=O)C[C@H]2S(=O)(=O)C1(C)C` [Sultamicillin Tosylate], `CCC(C)(C)C(=O)O[C@H]1C[C@@H](C)C=C2C=C[C@H](C)[C@H](CC[C@@H]3C[C@@H](O)CC(=O)O3)[C@H]21` [Simvastatin] is higher in “z-score of subpopulation abundance” value: 0.76 for the first, 2.47 for the second.

Compared with `CCOC(=O)CCC(=O)O[C@H]1[C@H](O[C@@H]2[C@@H](C)[C@H](O[C@H]3C[C@@](C)(OC)[C@@H](O)[C@H](C)O3)[C@@H](C)C(=O)O[C@H](CC)[C@@](C)(O)[C@H](O)[C@@H](C)C(=O)[C@H](C)C[C@@]2(C)O)O[C@H](C)C[C@@H]1N(C)C` [Erythromycin Ethylsuccinate], `CC[C@H]1OC(=O)[C@H](C)[C@@H](O[C@H]2C[C@@](C)(OC)[C@@H](O)[C@H](C)O2)[C@H](C)[C@@H](O[C@@H]2O[C@H](C)C[C@H](N(C)C)[C@H]2O)[C@](C)(O)C[C@@H](C)C(=O)[C@H](C)[C@@H](O)[C@]1(C)O` [Erythromycin] is lower in “z-score of subpopulation abundance” value: 3.14 for the first, 0.91 for the second.

First: CNCc1cc(-c2ccccc2F)n(S(=O)(=O)c2cccnc2)c1 [Vonoprazan Fumarate (TAK-438)]
Second: CS(=O)(=O)Nc1ccc([N+](=O)[O-])cc1Oc1ccccc1 [Nimesulide]
The “z-score of subpopulation abundance” value of the first is lower: -0.52 for the first, 0.64 for the second.

Compared with `OCCN1CCN(CCCN2c3ccccc3Sc3ccc(C(F)(F)F)cc32)CC1` [Fluphenazine dihydrochloride], `OC1(c2ccc(Cl)c(C(F)(F)F)c2)CCN(CCCC(c2ccc(F)cc2)c2ccc(F)cc2)CC1` [Penfluridol] is lower in “z-score of subpopulation abundance” value: 0.59 for the first, 0.4 for the second.

Compared with `CC1=C[C@H]2C(=O)O[C@H]3C[C@@H](C/C=C(\C)C[C@@H](C)/C=C/C=C4\CO[C@H](/C1=N\O)[C@@]42O)O[C@@]1(CC[C@H](C)[C@@H](C)O1)C3.CC[C@H]1O[C@]2(CC[C@@H]1C)C[C@@H]1C[C@@H](C/C=C(\C)C[C@@H](C)/C=C/C=C3\CO[C@@H]4/C(=N\O)C(C)=C[C@@H](C(=O)O1)[C@]34O)O2` [Milbemycin Oxime], `COC1C(O)CC(=O)OC(C)CC=CC=CC(OC2CCC(N(C)C)C(C)O2)C(C)CC(CC=O)C1OC1OC(C)C(OC2CC(C)(O)C(O)C(C)O2)C(N(C)C)C1O` (stereo not given) [Spiramycin] is lower in “z-score of subpopulation abundance” value: 0.15 for the first, -0.27 for the second.

Going from `Cc1c(OCC(F)(F)F)ccnc1C[S+]([O-])c1nc2ccccc2[nH]1` (stereo not given) [Lansoprazole] to `c1ccc(C2CN3CCSC3=N2)cc1` (stereo not given) [Tetramisole HCl], the “z-score of subpopulation abundance” value falls from -0.45 to -0.54.

First: CC[C@H](C)C(=O)O[C@H]1C[C@H](O)C=C2C=C[C@H](C)[C@H](CC[C@@H](O)C[C@@H](O)CC(=O)O)[C@H]21 [Pravastatin]
Second: CCn1cc(C(=O)O)c(=O)c2cc(F)c(N3CCNCC3)cc21 [Norfloxacin]
The “z-score of subpopulation abundance” value of the first is higher: 0.47 for the first, 0.41 for the second.

Going from `CC(=O)Oc1ccc(C(=C2CCCCC2)c2ccc(OC(C)=O)cc2)cc1` [Cyclofenil] to `C=CCN1CCCC1CNC(=O)c1cc2nn[nH]c2cc1OC` (stereo not given) [Alizapride HCl], the “z-score of subpopulation abundance” value rises from -0.93 to -0.31.
